# About 83,000 compounds went through this panel and 20% of them were active in at least one assay; those are over-represented in the sample as a whole.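 Step 1: grow cells in 96-well plates. Step 2: add test compound at a single concentration. Step 3: incubate 48 h. Step 4: record percent growth.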 A number with no mark means an inactive call. Active and inactive are the calls of the source. The calls were made as follows: active = growth percent below 10; inactive = the rest.
# Columns and labels:
# Assay in all cases: NCI-60 one-dose screen, 48 h (100 = growth as untreated, 0 = no growth, -100 = all killed)
# Details in all cases: 10 µM unless noted
# [1] = tested on: HCT-15 colon
# [2] = tested on: HT29 colon
# [3] = tested on: SNB-75 CNS
# [4] = tested on: SNB-19 CNS
# [5] = tested on: U251 CNS
# [6] = tested on: PC-3 prostate
# [7] = tested on: SK-MEL-5 melanoma
# [8] = tested on: UACC-62 melanoma
# [9] = tested on: LOX IMVI melanoma
# [10] = tested on: SK-MEL-28 melanoma
Compound,growth [1],growth [2],growth [3],growth [4],growth [5],growth [6],growth [7],growth [8],growth [9],growth [10]
Nc1n[nH]c2cccc(C#Cc3cccc(C(=O)Nc4cc(CN5CCOCC5)cc(C(F)(F)F)c4)c3)c12,31.8%,18%,44.1%,66.7%,51%,36.9%,29%,11.7%,7.72% (active),14.6%
CNCCOc1nc2c3cnccc3cc(-c3cc(OC)c(OC)c(OC)c3)c2c2ccncc12,-6.39% (active),-39.9% (active),-64.6% (active),-8.3% (active),-17.1% (active),-13.4% (active),-97.7% (active),-62.1% (active),-46.8% (active),-71.6% (active)
COc1ccc(C(=O)c2cc(C)c(OC)c(C)c2)c(OC)c1OC(=O)C(Cl)Cl,3.34% (active),22.4%,56.3%,22.2%,13.5%,19.1%,-20.8% (active),29.3%,20.3%,53.3%
COc1ccc(/C=C(\C#N)n2nc3cccc(F)c3n2)cc1,96.9%,112%,81.5%,94.6%,102%,111%,95.8%,91%,101%,103%
Cn1c(-c2c(N)n(CCCN3CCOCC3)c3nc(C#N)c(C#N)nc23)nc2ccccc21,67.1%,68%,38.4%,76.1%,67.8%,35.5%,92.9%,77.2%,67.7%,59.1%
CCN(CC)CCCC(C)Nc1cc(O)cc2cccnc12 (stereo not drawn),102%,44.4%,74.9%,93.8%,88.2%,86.8%,116%,94.4%,88.7%,122%
Cc1ccc(S(=O)(=O)NNC(=O)/C(=C\c2ccc(Cl)cc2)c2nc3ccccc3s2)cc1,79.5%,106%,68.4%,88.3%,97.5%,90.5%,94.9%,80.7%,90.5%,101%
CN(C)CC(O)c1ccc(/C=C/c2ccc(Cl)cc2)cc1 (stereo not drawn),-51.7% (active),-69.5% (active),-24.8% (active),32.1%,-94% (active),-30.3% (active),-91.5% (active),-79% (active),-54.2% (active),-88.2% (active)
Cc1cc2c(C(=O)NCC#N)cccc2n1-c1nc2c(c(NCc3ccccc3)n1)CCCC2,-52.8% (active),-3.71% (active),-11.4% (active),-49.1% (active),-71% (active),-18.8% (active),-93.4% (active),-78.2% (active),,-28.2% (active)
CC1(C)CC(=O)C2=C(C1)N(c1ccc(F)cc1F)C(N)=C(C#N)C2c1cc(Br)ccc1F (stereo not drawn),93.8%,83.5%,67.1%,85.8%,94.8%,76.8%,93%,91.1%,57.5%,109%
COc1cc2nc(-c3ccc(Cl)cc3)cc(OCCCN3CCC(O)CC3)c2cc1OC,19%,16.8%,39.6%,73.4%,54.5%,41.7%,-30% (active),-24.7% (active),,70%
COC(=O)/C=C1\S/C(=N\NC(=O)c2cc3ccc2/C=C\c2ccc(cc2)/C=C\3)N(Cc2ccccc2)C1=O,27.8%,12.4%,51.2%,56.9%,55%,17.8%,82.3%,51.9%,6.21% (active),101%
Cn1ccnc1C(=O)/C=C/c1ccc(CC(=O)NC2CCCCC2)cc1,33.1%,15.3%,3.39% (active),46.2%,31.4%,59.7%,71.3%,73.4%,44.5%,92.3%
COc1cc2nc(-c3ccc(Cl)cc3)cc(OCCCN3CCCC3)c2cc1OC,20.4%,23.8%,8.25% (active),67.9%,54.4%,41.9%,-8.4% (active),-66.1% (active),-32.7% (active),63.7%

# — PubChem BioAssay (NCI)
